PvdQ acylase – P. aeruginosa PvdQ acylase inhibition | purified PvdQ acylase, fluorescence plate reader | inhibition, % at 10 µM | 340,000 tested, 0.063% active | AID 488965; in the data active = inhibition above about 30%, passing the limit was not always enough;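 note: 0% = vehicle neutral wells and 100% = reference inhibitor wells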
miR-122 sensor – blocks miR-122 activity in Huh7 sensor cells; Huh7 miR-122 Renilla luciferase sensor, 48 h; neutral wells = 0, positive control = 100; activation (reporter increase), % at 12.5 µM; 340,000 tested, 0.3% active;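 active = mean replicate activation score at least 90 and every replicate individually at or above 90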;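 note: higher luciferase means less miR-122 activity so hits act as miR-122 inhibitors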
DENV2 CPE rescue – DENV2-induced cell death inhibition. DENV2-infected cells, cytopathic effect rescue, plate reader. CPE inhibition, % at 9.99 µM. 350,000 tested, 1.7% active; in the data active = CPE inhibition above about 20%, passing the limit was not always enough; tested in BHK-21 cells;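 note: 0% = median of neutral control wells and 100% = median of positive control wells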
PGC1a acetyl inh – lowers PGC1a acetylation signal in U2OS cells | AlphaScreen anti-acetyl-lysine; with virally co-expressed GCN5 acetyltransferase | inhibition, % at 15.6 µM | 350,000 tested, 0.17% active;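 active = every replicate shows inhibition of at least 40%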;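 note: 0% = neutral control wells and 100% = positive control wells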
Statin myotox sup – protects C2C12 myotubes from simvastatin toxicity; ATP luminescence, 48 h; scaled: DMSO 0, geranylgeraniol control 100; 330,000 tested, 0.78% active; rescue of ATP level, % at 7.49 µM;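 active = mean ATP rescue above about 67%, or every replicate alone reaching that limit, limit read from the data, passing the limit was not always enough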;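 note: myotubes were challenged with 10 µM simvastatin during compound exposure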
* = called active by the depositor; [ ] = another dose, or the depositor's remark. Rows were chosen to be rich in hits. Some 2.2% of all compounds tested hit in one or more screens of this group.

`Cc1ccc(S(=O)(=O)Nc2ccc3c(c2)CC(=O)N([C@@H](C)CO)C[C@H](C)[C@@H](CN(C)C(=O)Nc2cccc4ccccc24)O3)cc1` gave miR-122 sensor 3[16.7 µM], DENV2 CPE rescue 33*, PGC1a acetyl inh -9 and Statin myotox sup 18.
CC(C)NC(=O)N(C)C[C@@H]1OCCCC[C@@H](C)Oc2ccc(NC(=O)Nc3ccc(F)cc3)cc2C(=O)N([C@H](C)CO)C[C@H]1C was read as miR-122 sensor -4[16.7 µM], DENV2 CPE rescue 2 and PGC1a acetyl inh -19.
Screening COc1cccc(/C=C/c2n[nH]c(=O)c(C#N)c2C)c1 returned PvdQ acylase -3, miR-122 sensor -4, DENV2 CPE rescue -4, PGC1a acetyl inh 12 and Statin myotox sup 94*.
For Cc1cc(C)cc(N(C(=O)c2nsc(Cl)c2Cl)C(C(=O)NC2CCCC2)c2ccc(O)cc2)c1 (centres undefined) the results were PvdQ acylase -11 and DENV2 CPE rescue -3.
For COc1cccc(C(=O)Nc2ccc3c(c2)C(=O)N(C)[C@@H]2CC[C@H](CC(=O)NCCCN4CCOCC4)O[C@@H]2CO3)c1 the results were DENV2 CPE rescue 3 and Statin myotox sup 11.
O=C(N[C@@H]1CC[C@@H](CCNS(=O)(=O)c2ccc(F)cc2)O[C@@H]1CO)C1CCCC1 was read as miR-122 sensor 20[16.7 µM], DENV2 CPE rescue 0, PGC1a acetyl inh -9 and Statin myotox sup -3.
`CN1c2ccc(Br)cc2[C@H]2[C@H](CCN2C(=O)C2CCC2)[C@H]1CO` gave DENV2 CPE rescue 105* and PGC1a acetyl inh 2.
CCCN1C[C@H](C)[C@H](OC)CN(C)C(=O)c2cc(NS(=O)(=O)c3cn(C)cn3)ccc2OC[C@@H]1C was read as DENV2 CPE rescue 90*, PGC1a acetyl inh 1 and Statin myotox sup -2.
For CC(C)NC(=O)Cn1c(=O)n(CC(=O)N2CCCCC2)c(=O)c2sccc21 the results were PvdQ acylase -11, miR-122 sensor -1, DENV2 CPE rescue -5, PGC1a acetyl inh 3 and Statin myotox sup 101*.
`C[C@@H]1CN([C@@H](C)CO)C(=O)c2cc(NC(=O)Nc3cccc4ccccc34)ccc2O[C@H]1CN(C)Cc1ccc(C(F)(F)F)cc1` gave miR-122 sensor -2[16.7 µM], DENV2 CPE rescue 5 and PGC1a acetyl inh -6.
Screening Cn1c(SCC(=O)Nc2ccc(F)cc2)nnc1-c1cccnc1 returned PvdQ acylase -15, miR-122 sensor 2, DENV2 CPE rescue 22*, PGC1a acetyl inh -2 and Statin myotox sup 13.
For O=S(=O)(Cc1ccccc1)N1CC2(C1)[C@H](c1ccccc1)[C@@H](CO)N2CC1CCOCC1 the results were DENV2 CPE rescue 27* and PGC1a acetyl inh 0.
For CC(C)NC(=O)N1CC2(C1)[C@H](c1ccccc1)[C@@H](CO)N2C(=O)C1CC1 the results were DENV2 CPE rescue 2 and PGC1a acetyl inh -6.
Screening CN1C[C@@H]2[C@H](c3ccccc31)[C@H](CO)N2C(=O)CN1CCOCC1 returned miR-122 sensor -4[16.7 µM], DENV2 CPE rescue 37*, PGC1a acetyl inh 1 and Statin myotox sup -17.
`O=C(C[C@H]1CC[C@@H](NC(=O)c2ccncc2)[C@@H](CO)O1)NCc1ccncn1` gave DENV2 CPE rescue 2 and PGC1a acetyl inh 6.
For CCC(=O)N(C)C[C@H]1Oc2cc(-c3ccccc3)ccc2S(=O)(=O)N([C@@H](C)CO)C[C@@H]1C the results were miR-122 sensor 0[16.7 µM], DENV2 CPE rescue 10, PGC1a acetyl inh -5 and Statin myotox sup -8.
CCS(=O)(=O)N1CC2(C1)[C@H](c1ccccc1)[C@@H](CO)N2Cc1ccccn1 was read as DENV2 CPE rescue -1 and PGC1a acetyl inh 1.
`C[C@H]1CCCCO[C@@H](CN(C)S(=O)(=O)c2cn(C)cn2)[C@@H](C)CN([C@@H](C)CO)C(=O)c2cc(NS(=O)(=O)c3ccc(Cl)cc3)ccc2O1` gave miR-122 sensor 7[16.7 µM], DENV2 CPE rescue 47* and PGC1a acetyl inh -14.
`CC(C)NC(=O)N[C@H]1C=C[C@@H](CC(=O)NC2Cc3ccccc3C2)O[C@@H]1CO` gave DENV2 CPE rescue 2, PGC1a acetyl inh -4 and Statin myotox sup -10.
`CN1C(=O)c2cc(NC(=O)C3CCCC3)ccc2OC[C@H]2O[C@H](CC(=O)NCCc3ccncc3)CC[C@H]21` gave DENV2 CPE rescue 166* and PGC1a acetyl inh 6.
`COc1ccc(CN(C)C[C@@H]2Oc3ccc(NC(=O)Cc4cn(C)c5ccccc45)cc3CC(=O)N([C@H](C)CO)C[C@H]2C)cc1` gave miR-122 sensor -5[16.7 µM], DENV2 CPE rescue -2, PGC1a acetyl inh -13 and Statin myotox sup 81*.
COc1ccc2c3c(n(C)c2c1)[C@@H](CO)N(C(=O)c1ccccn1)CC31CCN(C(=O)c2ccccn2)CC1 was read as DENV2 CPE rescue 1.
`C[C@H](CO)N1C[C@H](C)[C@H](CN(C)C(=O)Nc2cccc(C(F)(F)F)c2)OCc2ccccc2-c2c(n(C)c3ccccc23)C1=O` gave DENV2 CPE rescue 25* and PGC1a acetyl inh 2.
`CC(=O)N1[C@@H](CO)[C@@H]2c3ccccc3N(S(=O)(=O)c3ccccc3F)C[C@@H]21` gave miR-122 sensor 8[16.7 µM], DENV2 CPE rescue 19, PGC1a acetyl inh -3 and Statin myotox sup -6.
For C[C@H](CO)N1C[C@H](C)[C@H](CN(C)C(=O)Nc2ccc(C(F)(F)F)cc2)Oc2c(NC(=O)CCCCCC(=O)Nc3ccccc3N)cccc2C1=O the results were DENV2 CPE rescue 35* and PGC1a acetyl inh 2.
CO[C@H]1CN(C)C(=O)c2cc(NC(=O)Nc3cccc(F)c3)ccc2OC[C@H](C)N(C)C[C@H]1C was read as miR-122 sensor 7[16.7 µM], DENV2 CPE rescue 29*, PGC1a acetyl inh 2 and Statin myotox sup -6.
COc1ccc(S(=O)(=O)Cc2ccc(C(=O)NC3CC3)o2)cc1 was read as PvdQ acylase -8, miR-122 sensor -1, DENV2 CPE rescue 24*, PGC1a acetyl inh 6 and Statin myotox sup -6.
For O=C(Nc1ccc2c(c1)[C@@H]1C[C@@H](CC(=O)N3CCOCC3)O[C@@H](CO)[C@@H]1O2)C1CCOCC1 the results were miR-122 sensor 4[16.7 µM], DENV2 CPE rescue 7, PGC1a acetyl inh 1 and Statin myotox sup -4.
For Cc1ccc(S(=O)(=O)/N=C2/C=C(Sc3ncn[nH]3)C(=O)c3ccccc32)cc1 the results were PvdQ acylase 3, miR-122 sensor -17, PGC1a acetyl inh 77* and Statin myotox sup -246.
For N#C/C(=C\c1ccc(O)c([N+](=O)[O-])c1)c1nc2ccccc2s1 the results were PvdQ acylase 3, miR-122 sensor 22, PGC1a acetyl inh 8 and Statin myotox sup -126.
Screening C[C@@H]1CCCCO[C@H](CN(C)C(=O)c2ccncc2)[C@H](C)CN([C@@H](C)CO)C(=O)c2cc(NS(=O)(=O)c3ccccc3)ccc2O1 returned miR-122 sensor -3[16.7 µM], DENV2 CPE rescue 3 and PGC1a acetyl inh -4.
CC(=O)Oc1ccc2c(C)cc(=O)oc2c1 was read as PvdQ acylase -16, miR-122 sensor -6 and PGC1a acetyl inh 17.

High-throughput results deposited in PubChem by Broad Institute.
